Bioassay records from PubChem BioAssay.
ADAM17 inh = ADAM17 inhibition, QFRET primary screen; AID 720648; 0.83% of 370,000 active; recombinant ADAM17, EDANS/DABCYL FRET peptide cleavage; inhibition, % at 6.95 µM;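 active means inhibition above the mean of compounds lying between control limits plus 3 SD, set per campaign, cut at about 8.5% in these data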;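 further: 0% = DMSO-only wells as the low control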
PLC-gamma1 inh = inhibitors of human phospholipase C gamma1; purified PLC-gamma1, fluorogenic substrate, fluorescence; inhibition, % at 12.2 µM; 0.84% of 370,000 active; AID 720700; in the data active means inhibition above about 9.5%
PLCb3 inh = PLC-beta3 (human) inhibition, primary screen; Purified PLC-beta3, fluorogenic substrate, fluorescence; inhibition, % at 12.2 µM; 0.18% of 370,000 active;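 further: 0% = median of compound wells on plate and 100% = full blocker control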
ADAM10 inh = inhibits human ADAM10 | O14672 | recombinant ADAM10, EDANS/DABCYL FRET peptide cleavage, 3 h | inhibition, % at 7 µM | 0.62% of 370,000 active | AID 720582;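 active means inhibition above a per-campaign cutoff equal to the mean of compounds falling between control-based bounds plus 3 SD, cut at about 20% in these data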;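 further: 0% = DMSO wells while the 100% control is not disclosed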
KLK7 zymogen act = activates the human kallikrein-7 zymogen; AID 652039; 0.9% of 370,000 active; activation, % at 7 µM; P49862; purified proKLK7, EDANS-DABCYL substrate fluorescence; 100% is mature enzyme control, 0% vehicle;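 active means activation above the mean of all tested compounds plus 3 SD, computed per campaign excluding outliers beyond control limits, cut at about 13% in these data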
PLCg1 ctr = PLC-gamma1 inhibition, counter-screen for PLC-beta3 hits. shares compounds with PLC-gamma1 inh. purified PLC-gamma1, fluorogenic substrate, fluorescence. inhibition, % at 12.3 µM. 3.1% of 3,300 active. AID 743258; in the data active means inhibition above about 9.5%
PLCbeta3 conf = human PLC-beta3 inhibition, confirmation; shares compounds with PLC-gamma1 inh; purified PLC-beta3, fluorogenic substrate fluorescence; inhibition, % at 12.3 µM; 1% of 3,300 active; AID 743261
Numbers without * were called inactive; nt = no result shown; ! = not confirmed by another sample. Only some compounds are listed: those with a hit (about 2.9% of all), similar ones and a draw of the others. Unless noted, no stated cut-off is given here; in the data, active means inhibition above about 11%; inactive means the rest.

SMILES | ADAM17 inh | PLC-gamma1 inh | PLCb3 inh | ADAM10 inh | KLK7 zymogen act | PLCg1 ctr | PLCbeta3 conf
CCS(=O)(=O)Nc1c(C)n(C)n(-c2ccccc2)c1=O | 5 | 9.6* | 8 | 7 | 1 | -7 | -3
O=c1cc(CN2CCN(Cc3ccccc3)CC2)c2ccc(O)c(O)c2o1 | -18 | -31 | -55 | -45 | 0 | nt | nt
OC1CCC2CN3CCc4c([nH]c5ccccc45)C3CC2C1 (stereo not given) | -13 | -54 | -72 | -59 | 4 | nt | nt
Cc1ccc(-c2c(C(=O)NC3CCCC3)oc(=O)c3ccccc23)cc1 | 0 | 8 | 3 | 7 | 0 | nt | nt
O=c1cc([O-])[n+]2c3n1CCCN3CCC2 | 5 | 7 | 12* | 8 | 0 | 3 | 1
CCCCCCCC(=O)Nc1ccc(S(=O)(=O)Nc2nccs2)cc1 | 2 | 26* | 0 | 1 | 0 | -5 | -5
CCN1CCN(S(=O)(=O)c2cccc3nsnc23)CC1 | 3 | 5 | 13* | 1 | 1 | -3 | 2
O=C1NC[C@@H](Cc2ccc(O)cc2)N(CCc2cc(C(F)(F)F)cc(C(F)(F)F)c2)C1=O | 2 | 6 | 11* | -3 | 0 | 4 | 3
Cc1ccc(S(=O)(=O)N2CCN(CC(=O)NC3CCCc4ccccc43)CC2)cc1C (stereo not given) | 8 | 11*! | 5 | -3 | 0 | -3 | 0
Cc1cc(C)nc(Nc2nc3ccccc3[nH]2)n1 | 6 | 13* | 9 | 11 | 1 | -6 | -2
COC(=O)[C@]12C[C@H](CC(=O)NCC3CCCCC3)C(=O)N(Cc3ccc(Cl)cc3Cl)C1=C[C@H](C(C)C)O[C@@H]2C1CC1 | -1 | 3 | 2 | 0 | 0 | nt | nt
Cc1c(O)c(CN2CCCC2)cc2c1oc(=O)c1ccccc12 | -5 | -70 | -84 | -19 | 0 | nt | nt
O=C(N[C@H](Cc1ccccc1)C(=O)N1CCN(C(=O)N2CCCCC2)CC1)[C@H]1O[C@@H](n2ccc(=O)[nH]c2=O)[C@H](O)[C@@H]1O | 0 | 2 | 4 | -14 | 0 | nt | nt
Cc1cc(C)cc(C(=O)OCCN(C)C2CN(Cc3cn(Cc4ccccc4C(F)(F)F)nn3)S(=O)(=O)C2)c1 (stereo not given) | 0 | 1 | 3 | 3 | 0 | nt | nt
COc1ccc(C(C)NCCC(c2ccc(OC(C)C)cc2)c2ccccc2OC)cc1 (stereo not given) | 5 | 16* | 0 | 9 | 0 | -1 | 0
O=C(NCc1ccc(F)cc1)C(C(=O)NCc1ccc(F)cc1)c1ncc(C(F)(F)F)cc1Cl | 6 | 13* | 8 | 0 | 0 | -1 | 1
Cc1ccc(NC(=S)Nc2cc(-c3ccccc3)[nH]n2)cc1Cl | 4 | 2 | 3 | 16 | 0 | nt | nt
CCCCN(C)C(=O)CSc1nnc(-c2cccnc2)n1C1CCCCC1 | 0 | -2 | 1 | -1 | 0 | nt | nt
S=C(Cc1ccc(-c2ccccc2)cc1)N1CCOCC1 | 5 | 9.9* | -4 | 8 | 0 | -7 | -3
COc1ccc(F)cc1Cn1nc(C(=O)O)c2ccccc2c1=O | 3 | 12* | 1 | 6 | 0 | 5 | 2
COc1ccccc1NC(=S)OC1CCC12CCC(c1ccccc1)CC2 (stereo not given) | 3 | -2 | 4 | 6 | 0 | nt | nt
Cc1ccc2nc(NCCC(=O)O)nc(-c3ccccc3)c2c1 | -19 | -87 | -119 | -70 | 2 | nt | nt
C=CCN1C(=O)N/C(=C/c2ccc(N3CCOCC3)o2)C1=O | -3 | -1 | 3 | -4 | 8 | nt | nt
CSC[C@H]1CN(c2ccccc2)C(=O)[C@@H]1CC(=O)Nc1ccccc1 | 7 | 9.5* | 9 | 3 | 0 | -6 | -1
C[C@H]1CN(S(=O)(=O)C(C)(C)C)[C@@H](CCO)/C1=C\CCO | 3 | 11* | 1 | -3 | 0 | -1 | 0
SMILES | ADAM17 inh | PLC-gamma1 inh | PLCb3 inh | ADAM10 inh | KLK7 zymogen act | PLCg1 ctr | PLCbeta3 conf
CN1CCN(S(=O)(=O)c2cccc(C(=O)Oc3ccc(Br)cc3F)c2)CC1 | 3 | 11* | 0 | 5 | 0 | -4 | -1
O=C(O)CCN(Cc1ccccc1)S(=O)(=O)c1ccc(Cl)cc1F | 5 | 9.6* | 0 | -6 | 0 | -3 | -1
C#Cc1cccc(Nc2nc(NCc3ccccc3)nc3ccsc23)c1 | -7 | -24 | -38 | -23 | -2 | nt | nt
Oc1ccc2ccccc2c1C=Nn1c(-c2n[nH]c3c2CCC3)n[nH]c1=S | -5 | -7 | -11 | -29 | 0 | nt | nt
O=C(Nc1ccncc1)c1ccc2c(c1)C(=O)N(CC1CCCO1)C2=O (stereo not given) | 0 | 11* | 5 | 0 | 0 | -3 | 1
Cc1cccc(NC(=S)N2CCC(N(C)CC3CCCO3)CC2)c1 (stereo not given) | 1 | 9.7* | 0 | 9 | 0 | -2 | 1
CC(C)[C@@H](CO)N1Cc2nnn(Cc3ccccc3)c2-c2ccccc2S1(=O)=O | -2 | 0 | 2 | -5 | 0 | nt | nt
Cc1ccc2c(c1)C(c1ccccc1)N(C(=O)c1ccccc1[N+](=O)[O-])CC(=O)N2 (stereo not given) | 1 | 3 | -1 | 3 | 0 | nt | nt
Cn1cccc1C(=O)OCC(=O)Nc1cccc(S(=O)(=O)N2CCOCC2)c1 | 0 | 11* | 0 | 13 | 0 | -4 | -1
Nc1nc(N)c(N=O)c(Nc2ccc(Cl)c(Cl)c2)n1 | -2 | 3 | -2 | 8 | -4 | nt | nt
COC(=O)CSc1nc2ccccc2n1CC(=O)N(C(C)C)C(C)C | 5 | 9 | 13* | 8 | 0 | -6 | 0
O=c1c(O)cccc2cc(O)c(O)c(O)c12 | -1 | 46* | 5 | -1 | 9 | 30* | 1
COc1ccc(NC(=O)c2cc(C3CCCCN3C(=O)c3cc(F)ccc3C)on2)c(C)c1 (stereo not given) | 5 | 9.7* | 3 | 13 | 1 | -4 | -3
COc1ccccc1-n1c(SCC(=O)Nc2ccccc2C)nc(O)cc1=O | 0 | 0 | -2 | 13 | 1 | nt | nt
CC1(C)C=Cc2c(c3c(c4c(=O)c(-c5ccc(O)cc5)coc24)OC(C)(C)CC3)O1 | 4 | -19 | -24 | 0 | -2 | nt | nt
CC12CCC(C/C1=N/O)C2(C)C (stereo not given) | -2 | 10* | -2 | -24 | -1 | -4 | 1
Cc1ccc(NC2=C(Cl)C(=O)OC2OC(C)C)cc1 (stereo not given) | 2 | 4 | 3 | 5 | 0 | nt | nt
O=C1CCC2(CCC(c3ccccc3)CC2)N1CCO (stereo not given) | 1 | 4 | 7 | 6 | 0 | nt | nt
COc1ccc(/C=N/Nc2nnc(Cc3ccc(OC)c(OC)c3)c(=O)[nH]2)cc1OC | 4 | 4 | 11* | 18 | 1 | 3 | 4
COc1ccc(-c2cc(=O)c3cc(OC)ccc3o2)cc1 | -77 | -80 | -100 | -314 | 3 | nt | nt
